Laboratory results: PubChem BioAssay (Tox21)
Where “and” joins values, the source holds several entries; their conditions need not be identical. Equal entries are not always repeated. Results filed as inconclusive are left out. Entries that show only a call come without a potency. The source holds several records for some structures; these can differ, active in one and inactive in another. Calls of active or inactive are those of the source. Unless noted, calls come from the whole dose curve; as a rule, active = well fitted curve in the direction sought with a large enough effect in the repeat runs; inconclusive = weak or mixed curves; inactive = no such curve, though single readings can be large; an effect the other way counts as inactive or inconclusive.

How the values were obtained:
[1] = qHTS assay to identify small molecule antagonists of the estrogen related receptor (ERR) signaling pathway from Tox21 library (AID 1224848); note: nearly all actives have a fitted effect of over 50% in size; note: potency is the fitted concentration of half-maximal effect
How it was run: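 Cells: ERR line, 2,000/well; 6 h preincubation 37 C/5% CO2. Cpd in DMSO via pin tool; 18 h, 37 C. ONE-Glo, 30 min RT, luminescence.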

[2] = qHTS RealTime-Glo MT Cell Viability Assay in HepG2 cells - 24 hour (AID 1224867); note: nearly all actives have a fitted effect of over 50% in size; note: potency is the fitted concentration of half-maximal effect
How it was run: (§1)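 Viability was tracked continuously by NanoLuc luminescence from prosubstrate reduced by living HepG2 cells, at successive time points over 40 h of compound exposure. Cells with reagent were preincubated 5 h at 37 °C before compound addition.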

[3] = qHTS RealTime-Glo MT Cell Viability Assay in HEK293 cells - 32 hour (AID 1224868); note: nearly all actives have a fitted effect of over 50% in size; note: potency is the fitted concentration of half-maximal effect
How it was run: (§2)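 Viability tracked continuously by luminescence as live cells reduce a prosubstrate for NanoLuc; HEK293 cells preincubated 5 h, compound-treated at 37 C, and read at 0, 8, 16, 24, 32 and 40 h.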

[4] = A CellTox Green Cytotoxicity Assay to monitor cytotoxicity in HEK293 cells - 0 hour (AID 1224869); note: nearly all actives have a fitted effect of over 50% in size
How it was run: (§3)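 Cytotoxicity was tracked continuously in HEK293 cells by a DNA-binding dye excluded from viable cells. Compounds were transferred in DMSO 5 h after seeding; fluorescence was recorded at intervals up to 40 h.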

[5] = qHTS RealTime-Glo MT Cell Viability Assay in HepG2 cells - 40 hour (AID 1224870); note: nearly all actives have a fitted effect of over 50% in size; note: potency is the fitted concentration of half-maximal effect
How it was run: (§4)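 HepG2 cells mixed with RealTime-Glo MT reagents (NanoLuc plus cell-permeant prosubstrate) were seeded at 600 cells/well, incubated 5 h at 37 C/5% CO2, then pinned with compounds in DMSO; nonlytic luminescence tracked viability during 40 h treatment.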

[6] = A CellTox Green Cytotoxicity Assay to monitor cytotoxicity in HEK293 cells - 40 hour (AID 1224871); note: nearly all actives have a fitted effect of over 45% in size; note: potency is the fitted concentration of half-maximal effect
How it was run: as §3

[7] = qHTS RealTime-Glo MT Cell Viability Assay in HEK293 cells - 16 hour (AID 1224872); note: nearly all actives have a fitted effect of over 50% in size; note: potency is the fitted concentration of half-maximal effect
How it was run: as §2

[8] = qHTS RealTime-Glo MT Cell Viability Assay in HEK293 cells - 40 hour (AID 1224874); conditions: RealTime-Glo luminescence; max response: stronger effect = lower value; note: nearly all actives have a fitted effect of over 50% in size; note: potency is the fitted concentration of half-maximal effect
How it was run: (§5)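 Nonlytic bioluminescent viability monitoring. HEK293 at 600 cells/well with reagent; 5 h settle; compound transfer by pintool; plates held at 37 C and read at set time points.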

[9] = A CellTox Green Cytotoxicity Assay to monitor cytotoxicity in HEK293 cells - 24 hour (AID 1224875); note: nearly all actives have a fitted effect of over 45% in size; note: potency is the fitted concentration of half-maximal effect
How it was run: as §3

[10] = A CellTox Green Cytotoxicity Assay to monitor cytotoxicity in HepG2 cells - 16 hour (AID 1224876); note: nearly all actives have a fitted effect of over 45% in size; note: potency is the fitted concentration of half-maximal effect
How it was run: (§6)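 Real-time, homogeneous cytotoxicity readout: dead-cell DNA staining by CellTox Green in HepG2 monolayers, fluorescence measured at timed intervals up to 40 h of continuous compound exposure.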

[11] = qHTS RealTime-Glo MT Cell Viability Assay in HepG2 cells - 32 hour (AID 1224877); note: nearly all actives have a fitted effect of over 55% in size; note: potency is the fitted concentration of half-maximal effect
How it was run: as §1

[12] = A CellTox Green Cytotoxicity Assay to monitor cytotoxicity in HepG2 cells - 24 hour (AID 1224878); note: nearly all actives have a fitted effect of over 45% in size; note: potency is the fitted concentration of half-maximal effect
How it was run: as §6

[13] = A CellTox Green Cytotoxicity Assay to monitor cytotoxicity in HepG2 cells - 40 hour (AID 1224879); note: nearly all actives have a fitted effect of over 40% in size; note: potency is the fitted concentration of half-maximal effect
How it was run: as §6

[14] = qHTS RealTime-Glo MT Cell Viability Assay in HEK293 cells - 0 hour (AID 1224880)
How it was run: as §5

[15] = A CellTox Green Cytotoxicity Assay to monitor cytotoxicity in HEK293 cells - 32 hour (AID 1224881); note: nearly all actives have a fitted effect of over 40% in size; note: potency is the fitted concentration of half-maximal effect
How it was run: as §3

[16] = A CellTox Green Cytotoxicity Assay to monitor cytotoxicity in HepG2 cells - 0 hour (AID 1224882); note: nearly all actives have a fitted effect of over 35% in size
How it was run: as §6

[17] = qHTS assay to identify small molecule agonists of H2AX - cell viability counter screen (AID 1224847; calls by dose curve; note: top concentration of the series differs between compounds; nearly all actives have a fitted effect of over 30% in size)
How it was run: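 Viability of CHO-K1 (wild type) cells after 3 hr compound exposure was measured by CellTiter-Glo luminescence.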

[18] = qHTS RealTime-Glo MT Cell Viability Assay in HepG2 cells - 8 hour (AID 1224873); note: nearly all actives have a fitted effect of over 55% in size; note: potency is the fitted concentration of half-maximal effect
How it was run: as §4

[19] = qHTS assay to identify small molecule agonists of the estrogen related receptor (ERR) signaling pathway from Tox21 library (AID 1224849; calls by dose curve; note: nearly all actives have a fitted effect of over 15% in size); conditions: ERR reporter cell line, ONE-Glo luciferase, 18 h; at 92.4 µM (top of the series) unless noted
How it was run: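 Agonist signal is luciferase luminescence from an ERR reporter cell line treated 18 h at 37 C with DMSO-dissolved compounds, read 30 min after ONE-Glo addition at room temperature.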

SMILES	Potency [1]	Potency [2]	Potency [3]	Potency [4]	Potency [5]	Potency [6]	Potency [7]	Potency [8]	Potency [9]	Potency [10]	Potency [11]	Potency [12]	Potency [13]	Potency [14]	Potency [15]	Potency [16]	Potency [17]	Potency [18]	max response [8]	activity change, positive = activation [19]
O=C(CCCN1CCC2(CC1)C(=O)NCN2c1ccccc1)c1ccc(F)cc1	inactive	inactive	9.52 µM (active)	inactive	inactive	19 µM (active)	6.74 µM (active)	13.4 µM (active)	inactive	inactive	inactive	inactive	inactive	inactive	inactive	inactive				
C[C@@H]1O[C@@H](O[C@H]2C[C@@H](O)[C@]3(CO)[C@H]4[C@H](O)C[C@]5(C)[C@@H](C6=CC(=O)OC6)CC[C@]5(O)[C@@H]4CC[C@]3(O)C2)[C@H](O)[C@H](O)[C@H]1O				inactive					inactive	inactive		inactive	inactive		inactive	inactive	inactive			
O=[N+]([O-])c1c2ccccc2cc2ccccc12	inactive	inactive	inactive	inactive	inactive		inactive		5.43 µM (active)	1.08 µM (active)	inactive		60.9 µM (active)	inactive	5.43 µM (active)	inactive		inactive	1.8% (inactive)	
S=C=Nc1cccc2ccccc12		inactive	inactive	inactive	inactive	inactive	inactive		inactive	inactive	inactive	inactive	inactive	inactive	inactive	inactive			2.28% (inactive)	-54.3% (inactive)
COP(=S)(OC)Oc1cc(Cl)c(Br)cc1Cl		inactive	inactive	inactive	inactive		inactive			inactive	inactive	inactive	inactive	inactive	inactive	inactive				
CC(C)OC(=S)S			inactive	inactive	inactive	inactive				inactive	inactive	inactive		inactive	inactive	inactive		inactive		
c1ccc2c(c1)OCC(C1=NCCN1)O2 (stereo unspecified)				inactive		23.9 µM (active)		19 µM (active)	inactive	inactive		inactive	inactive	inactive	19 µM (active)	inactive		inactive		
Fc1ccc(Oc2ccnc3cc(Cl)cc(Cl)c23)cc1		inactive	11 µM (active)	inactive	inactive	inactive	7.76 µM (active)	9.77 µM (active)	inactive	inactive		inactive		inactive	inactive	inactive		inactive		
O=CC(Br)(Br)Br		48.8 µM (active)	2.45 µM (active)	inactive	43.5 µM (active)			2.45 µM (active)			43.5 µM (active)	48.8 µM (active)	43.5 µM (active)	inactive		inactive				
CC(C)(C)C(O)C(Oc1ccc(-c2ccccc2)cc1)n1cncn1 (stereo unspecified)	27.3 µM (active)	inactive	24.5 µM (active)		inactive	inactive	49 µM (active)	21.9 µM (active)	inactive	inactive	inactive			inactive	inactive	inactive				-60.3% (inactive)
[Cd+2].[Cl-].[Cl-]				inactive	inactive	24.8 µM (active) and 7.76 µM (active)			inactive	55.4 µM (active) and inactive		22.1 µM (active) and 38.9 µM (active)	19.7 µM (active) and 24.5 µM (active)	inactive	44 µM (active) and 15.5 µM (active)	inactive		inactive		
C=CC(=O)OCC(COC(=O)C=C)(COC(=O)C=C)COC(=O)C=C	13.7 µM (active)	6.16 µM (active)	3.89 µM (active)		5.49 µM (active)	19.5 µM (active)	3.89 µM (active)	3.89 µM (active)		inactive	5.49 µM (active)	49 µM (active)	21.9 µM (active)	inactive	27.5 µM (active)	inactive		3.09 µM (active)		-79.4% (inactive)
Clc1ccc(CCC(Cn2ccnc2)Sc2c(Cl)cccc2Cl)cc1 (stereo unspecified)	18.8 µM (active)		9.52 µM (active)	inactive	inactive	inactive		8.49 µM (active)					10.7 µM (active)	inactive	inactive					-61.6% [at 42.5 µM] (inactive)
BrC(Br)C(Br)(Br)Br		inactive	43.9 µM (active)	inactive	inactive		43.9 µM (active)			inactive				inactive		inactive		inactive		
Nc1ccc(Cc2ccc(N)c(Cl)c2)cc1Cl	26.4 µM (active)	inactive	26.6 µM (active)	inactive	inactive	inactive	29.9 µM (active)	23.7 µM (active)		inactive		inactive	inactive	inactive	inactive					-35.2% (inactive)
O=[N+]([O-])O.O=[N+]([O-])O.[Cd]			49 µM (active)	inactive	inactive	6.92 µM (active)		24.5 µM (active)		inactive		49 µM (active)	43.6 µM (active)	inactive	38.9 µM (active)	inactive				
C=CC(=O)OCCCCOC(=O)C=C	inactive	49 µM (active)	34.7 µM (active)	inactive		43.6 µM (active)				inactive	49 µM (active)	inactive	49 µM (active)	inactive	43.6 µM (active)	inactive				-26.6% (active)
O=C(O)c1cc[c]([Hg][Cl])cc1		24.5 µM (active)			24.5 µM (active)				24.5 µM (active)	38.9 µM (active)	24.5 µM (active)	27.5 µM (active)	19.5 µM (active)	inactive	21.9 µM (active)	inactive		34.7 µM (active)		
CC[C@H](C)[C@H]1O[C@]2(C=C[C@@H]1C)C[C@@H]1C[C@@H](C/C=C(\C)[C@@H](O[C@H]3C[C@H](OC)[C@@H](O[C@H]4C[C@H](OC)[C@@H](O)[C@H](C)O4)[C@H](C)O3)[C@@H](C)/C=C/C=C3\CO[C@@H]4[C@H](O)C(C)=C[C@@H](C(=O)O1)[C@]34O)O2	7.2 µM (active)			inactive				10.3 µM (active)	inactive					inactive	inactive	inactive				-67% [at 42.5 µM] (inactive)
OC(c1ccc(Cl)cc1)(c1ccc(Cl)cc1)C(Cl)(Cl)Cl	inactive			inactive	inactive	49 µM (active)			inactive	inactive	inactive	inactive	inactive	inactive		inactive		inactive		
CC(C)(O)c1cnn2c(-c3ccc(F)c(-c4c(F)cccc4C#N)c3)cnc2n1	27.3 µM (active)	inactive	5.49 µM (active)	inactive	inactive		5.49 µM (active)	4.9 µM (active)	inactive	inactive	inactive	inactive	inactive			inactive		inactive		-53.4% (inactive)
ClC(Cl)=C(c1ccc(Cl)cc1)c1ccc(Cl)cc1	inactive	inactive			inactive	43.6 µM (active)	56.3 µM (active)		inactive	inactive	inactive	inactive	inactive	inactive		inactive		inactive		-26.1% (inactive) and 7.66% (inactive)
Cc1cc(C)c(C2=C(OC(=O)CC(C)(C)C)C3(CCCC3)OC2=O)c(C)c1	inactive	inactive	inactive	inactive	inactive	inactive	inactive		inactive	inactive	inactive	inactive	inactive	inactive	inactive	inactive		inactive	-6.03% (inactive)	-1.28% (inactive)
CC(C)[C@H](C(=O)OC(C#N)c1cccc(Oc2ccccc2)c1)c1ccc(OC(F)F)cc1 (stereo partly specified)	15.4 µM (active)	inactive	inactive	inactive	inactive	inactive	inactive		inactive	inactive	inactive	inactive	inactive	inactive	inactive	inactive			-16.8% (inactive)	-19.1% (inactive)
